The nature of assay [1]: Validation screen for inhibitors of Lassa infection (AID 463096; calls by dose curve; note: % is set by controls: 0 for no effect and ±100 for the full control effect).
Assay [2] can be described thus: qHTS for Inhibitors of the Functional Ribonucleoprotein Complex (vRNP) of Lassa (LASV) Arenavirus: LASV Primary Screen - GLuc reporter signal (AID 1347082; calls by dose curve; tested in HEK293 reporter line; note: % is set by controls: 0 for no effect and ±100 for the full control effect; nearly all actives have a fitted effect of over 60% in size). On the technique in general: qHTS replaces the single test concentration by a dilution series.
Assay [3] can be described thus: qHTS for Inhibitors of the Functional Ribonucleoprotein Complex (vRNP) of Lassa (LASV) Arenavirus: Viability assay - alamar blue signal for LASV Primary Screen (AID 1347083; calls by dose curve; tested in HEK293 reporter line; note: % is set by controls: 0 for no effect and ±100 for the full control effect; nearly all actives have a fitted effect of over 80% in size).
Assay [4] can be described thus: qHTS for Inhibitors of the Functional Ribonucleoprotein Complex (vRNP) of Lymphocytic Choriomeningitis Arenaviruses (LCMV): Viability assay - alamar blue signal for LCMV Primary Screen (AID 1347085; calls by dose curve; tested in HEK293 reporter line; note: % is set by controls: 0 for no effect and ±100 for the full control effect; nearly all actives have a fitted effect of over 80% in size).
In assay [5] the target is Nucleoprotein (Lymphocytic choriomeningitis virus (strain Armstrong)) (UniProt P09992). As to the kind of experiment: qHTS for Inhibitors of the Functional Ribonucleoprotein Complex (vRNP) of Lymphocytic Choriomeningitis Arenaviruses (LCMV): LCMV Primary Screen - GLuc reporter signal (AID 1347086; calls by dose curve; note: % is set by controls: 0 for no effect and ±100 for the full control effect; nearly all actives have a fitted effect of over 70% in size).
Nucleoprotein (Lymphocytic choriomeningitis virus (strain Armstrong)), sequence (P09992 whole entry, looked up): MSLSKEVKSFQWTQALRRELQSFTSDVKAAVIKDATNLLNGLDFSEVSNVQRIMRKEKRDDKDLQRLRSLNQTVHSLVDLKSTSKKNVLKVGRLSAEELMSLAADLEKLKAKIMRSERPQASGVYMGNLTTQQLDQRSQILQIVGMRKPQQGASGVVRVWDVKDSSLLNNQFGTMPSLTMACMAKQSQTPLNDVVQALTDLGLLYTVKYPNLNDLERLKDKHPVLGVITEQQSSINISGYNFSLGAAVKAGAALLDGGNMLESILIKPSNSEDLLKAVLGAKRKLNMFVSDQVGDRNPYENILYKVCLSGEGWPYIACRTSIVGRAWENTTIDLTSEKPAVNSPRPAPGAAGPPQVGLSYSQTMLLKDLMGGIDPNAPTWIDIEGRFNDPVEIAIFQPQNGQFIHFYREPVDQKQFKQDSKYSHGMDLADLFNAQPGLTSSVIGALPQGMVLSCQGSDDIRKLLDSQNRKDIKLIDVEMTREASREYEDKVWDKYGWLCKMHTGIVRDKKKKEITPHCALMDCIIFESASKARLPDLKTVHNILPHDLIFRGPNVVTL
Assay [6] has as its target Cytochrome P450 3A4 (Homo sapiens) (UniProt P08684). As to the kind of experiment: qHTS Assay for Inhibitors and Substrates of Cytochrome P450 3A4 (AID 884). Note: potency is the fitted concentration of half-maximal effect; nearly all actives have a fitted effect of over 50% in size. In a few lines:
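20 nM human CYP3A4 with 25 uM Luciferin-PPXE (at KM) in 200 mM KPO4, preincubated 10 min with compound; NADPH regeneration started a 60 min RT reaction. Luciferin detected by luminescence, normalized to 57 uM ketoconazole as full inhibition.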

For assay [7] the target is unchanged. Kind of assay: qHTS Assay for Activators of Cytochrome P450 3A4 (AID 885). Note: nearly all actives have a fitted effect of over 65% in size. In a few lines: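 Quantitative HTS format: compounds preincubated with 20nM human CYP3A4 and Luciferin-PPXE substrate at KM, reaction started by NADPH regeneration, stopped after 60 min, luciferase luminescence read 20 min later.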
Assay [8] is described as follows: qHTS profiling of the MIPE4 collection as inhibitors of Plasmodium falciparum (DD2) proliferation (AID 743345; call rule not given here). The conditions noted are these: P. falciparum Dd2 in erythrocytes, SYBR Green DNA, 72 h; at 28.5 µM (top of the series) unless noted. An outline of the steps: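 Erythrocytes infected with P. falciparum (0.3% parasitemia, 2.5% hematocrit) incubated with compounds 72 h at 37 C, 5% CO2. Lysis with saponin/Triton buffer containing SYBR Green I, overnight at room temperature in the dark; DNA fluorescence (485/535 nm) normalised to 0.29 uM artemisinin and DMSO.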

The target of assay [9] is Nuclear receptor subfamily 1 group I member 3 (Homo sapiens) (UniProt Q14994). As to the kind of experiment: Primary qHTS for antagonist of constitutive androstane receptor (CAR) against the NCATS DSHEA and TCM libraries (AID 1794836).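 Note: HepG2 cells stably expressing hCAR with CYP2B6 luciferase reporter stimulated by CITCO.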 An outline of the steps: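 Antagonist mode: CAR reporter luminescence (ONE-Glo) in HepG2-CYP2B6-hCAR cells stimulated with 48 uM CITCO (final) over 24 h at 37 C, compounds titrated; viability read first by CellTiter-Fluor fluorescence.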
Nuclear receptor subfamily 1 group I member 3 (Homo sapiens), sequence (Q14994 whole entry, looked up): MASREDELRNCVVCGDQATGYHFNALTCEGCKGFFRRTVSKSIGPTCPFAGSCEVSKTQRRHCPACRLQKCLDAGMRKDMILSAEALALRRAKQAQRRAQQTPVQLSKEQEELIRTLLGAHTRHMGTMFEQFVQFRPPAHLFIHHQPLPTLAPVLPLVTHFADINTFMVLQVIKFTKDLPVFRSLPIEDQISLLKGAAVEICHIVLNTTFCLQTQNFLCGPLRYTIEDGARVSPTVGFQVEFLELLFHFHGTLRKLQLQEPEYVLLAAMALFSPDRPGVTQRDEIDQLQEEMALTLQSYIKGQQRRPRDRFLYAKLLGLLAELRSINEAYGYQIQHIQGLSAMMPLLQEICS

Assay [10] is described as follows: qHTS for differential inhibitors of proliferation of Plasmodium falciparum line GB4 (AID 1816).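 Note: potency is the fitted concentration of half-maximal effect; parasite growth measured after 72 h incubation.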 The conditions noted are these: Potency: Plasmodium falciparum GB4 proliferation inhibition.
A short description of assay [11]: qHTS for differential inhibitors of proliferation of Plasmodium falciparum line W2 (AID 1883).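 Note: potency is the fitted concentration of half-maximal effect; parasites grown with compound for 72 h before lysis and staining.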 Conditions: Potency: Plasmodium falciparum W2 proliferation inhibition.
Assay [12] can be described thus: qHTS for differential inhibitors of proliferation of Plasmodium falciparum line HB3 (AID 1886).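 Note: potency is the fitted concentration of half-maximal effect; parasites grown with compound for 72 h before SYBR Green readout.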 The conditions noted are these: Potency: Plasmodium falciparum HB3 proliferation inhibition.
The nature of assay [13]: Cytometry Cell-Based qHTS for Inhibitors of the mTORC1 Signaling Pathway in MEF cells (AID 2668). Note: potency is the fitted concentration of half-maximal effect. An outline of the steps: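 MEFs (Tsc2-/-, p53-/- stably expressing WT Tsc2) treated 24 h at 37 degree Celsius, fixed, stained with Alexa-488 anti-phospho-rpS6 Ser235/236 and propidium iodide; Acumen laser scanning. Reported as % positive cells, phospho-S6 normalized to PI.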

Assay [14] in a line: Validation screen for small molecules that induce DNA re-replication in MCF 10A normal breast cells (AID 463097). Note: potency is the fitted concentration of half-maximal effect; nearly all actives have a fitted effect of over 60% in size. In a few lines:
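MCF 10A cells exposed to compound 48 hr at 37 C, 5% CO2, then Hoechst-stained 40 min. Laser-scanning imaging of nuclear DNA content (405 nm ex, 500-530 nm em); re-replication scored as rise in nuclei with elevated fluorescence intensity.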

Assay [15] has as its target M-phase phosphoprotein 8 (Homo sapiens) (UniProt Q99549). As to the kind of experiment: qHTS Validation Assay for Inhibitors for MPP8 Chromodomain Interactions with Methylated Histone Tails (AID 488949). Note: top concentration of the series differs between compounds; % is set by controls: 0 for no effect and ±100 for the full control effect; nearly all actives have a fitted effect of over 55% in size. In a few lines:
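MPP8 (50 nM) was pre-bound to 50 nM biotinylated H3(1-18)K9me3 peptide in PBS pH 7.4 with 0.01% Tween-20. Compounds were then added for 30 min at room temperature, and complex disruption was read by AlphaScreen with streptavidin donor and nickel-chelate acceptor beads.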

Assay [16] is described as follows: Validation screen for small molecules that induce DNA re-replication in SW480 colon adenocarcinoma cells (AID 504364). Note: potency is the fitted concentration of half-maximal effect. In a few lines: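 Cells are treated 48 hr with test compound, stained 40 min with Hoechst at 37 C, and scanned for nuclear fluorescence; compounds inducing re-replication increase nuclei with elevated intensity.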
The nature of assay [17]: Inducers of the Endoplasmic Reticulum Stress Response (ERSR) in human glioma: Validation (AID 504836). Note: 0% is about no effect. An outline of the steps: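 ERSR induction read as luciferase luminescence (Bright-Glo, 10 min at room temperature) in stably transfected human U87-MG glioma cells exposed to compounds for 16 h, using GRP78 as sensor.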
Assay [18] concerns the target Glutaminase kidney isoform, mitochondrial (Homo sapiens) (UniProt O94925). Kind of assay: qHTS for Inhibitors of Glutaminase (GLS): LOPAC Validation (AID 624146).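 Note: glutamate product detected by oxidase and peroxidase coupled Amplex red fluorescence gain; % is set by controls: 0 for no effect and ±100 for the full control effect; nearly all actives have a fitted effect of over 60% in size.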 An outline of the steps: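 hKGA in 45 mM KH2PO4 pH 8.2, 0.02% Tween-20 with pin-transferred compounds; 1 mM L-glutamine (stock) plus glutamate oxidase/HRP/Amplex Red coupling added. Fluorescence read initially and after 30 min at RT.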

Assay [19] is described as follows: qHTS of Trypanosoma Brucei Inhibitors: LOPAC Validation (AID 624147). Note: 0% is about no effect. In a few lines:
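In this concentration-response screen, enzyme-free wells defined baseline while DMSO plates tracked drift. Each reaction combined TbPYK, substrate, compound and 130 uM ADP for 45 min at room temperature. Kinase-Glo Plus luminescence gave the signal.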

Records with an inconclusive call do not appear. Activity calls are given as the source filed them. Unless noted, calls come from the whole dose curve; as a rule, active = well fitted curve in the direction sought with a large enough effect; inconclusive = small, poorly fitted or top-dose-only effect, or another doubt; inactive = no such curve, though single readings can be large; an effect the other way counts as inactive or inconclusive.

Cytochrome P450 3A4 (Homo sapiens), sequence (P08684 whole entry, looked up): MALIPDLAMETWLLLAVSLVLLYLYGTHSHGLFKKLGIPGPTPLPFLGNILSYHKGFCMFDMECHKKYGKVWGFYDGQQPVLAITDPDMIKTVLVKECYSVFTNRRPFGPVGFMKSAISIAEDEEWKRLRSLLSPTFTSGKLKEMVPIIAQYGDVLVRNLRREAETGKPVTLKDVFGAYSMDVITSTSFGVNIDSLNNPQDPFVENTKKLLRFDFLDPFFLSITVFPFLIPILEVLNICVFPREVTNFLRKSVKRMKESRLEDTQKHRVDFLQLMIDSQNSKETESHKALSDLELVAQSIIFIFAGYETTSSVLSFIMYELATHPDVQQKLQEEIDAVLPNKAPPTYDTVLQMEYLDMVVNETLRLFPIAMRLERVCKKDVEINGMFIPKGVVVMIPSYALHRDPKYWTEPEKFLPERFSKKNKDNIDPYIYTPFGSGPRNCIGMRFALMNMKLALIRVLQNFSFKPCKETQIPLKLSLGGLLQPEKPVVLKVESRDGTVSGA
M-phase phosphoprotein 8 (Homo sapiens), sequence (Q99549 whole entry, looked up): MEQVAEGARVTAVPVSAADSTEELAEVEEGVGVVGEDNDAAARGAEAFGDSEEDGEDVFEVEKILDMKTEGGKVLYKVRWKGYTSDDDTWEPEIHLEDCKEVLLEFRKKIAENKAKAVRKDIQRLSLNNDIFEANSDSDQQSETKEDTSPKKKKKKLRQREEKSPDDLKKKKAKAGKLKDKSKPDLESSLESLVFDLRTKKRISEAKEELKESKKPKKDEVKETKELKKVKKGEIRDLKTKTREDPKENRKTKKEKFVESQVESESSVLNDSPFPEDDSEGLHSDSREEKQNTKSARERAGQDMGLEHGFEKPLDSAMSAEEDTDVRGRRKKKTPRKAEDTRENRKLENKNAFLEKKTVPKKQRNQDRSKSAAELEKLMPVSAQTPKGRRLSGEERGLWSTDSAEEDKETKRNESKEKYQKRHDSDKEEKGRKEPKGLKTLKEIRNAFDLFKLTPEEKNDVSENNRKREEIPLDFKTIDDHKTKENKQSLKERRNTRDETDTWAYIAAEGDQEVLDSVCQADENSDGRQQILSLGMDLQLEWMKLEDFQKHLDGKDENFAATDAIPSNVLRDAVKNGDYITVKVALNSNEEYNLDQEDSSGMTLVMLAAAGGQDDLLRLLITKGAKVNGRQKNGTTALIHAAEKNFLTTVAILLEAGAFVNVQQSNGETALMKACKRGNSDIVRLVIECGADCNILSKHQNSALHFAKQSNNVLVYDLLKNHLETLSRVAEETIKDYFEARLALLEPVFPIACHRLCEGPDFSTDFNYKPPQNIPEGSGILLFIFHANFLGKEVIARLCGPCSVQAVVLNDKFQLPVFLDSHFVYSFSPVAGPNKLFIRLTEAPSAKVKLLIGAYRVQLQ
Glutaminase kidney isoform, mitochondrial (Homo sapiens), sequence (O94925 whole entry, looked up, canonical isoform): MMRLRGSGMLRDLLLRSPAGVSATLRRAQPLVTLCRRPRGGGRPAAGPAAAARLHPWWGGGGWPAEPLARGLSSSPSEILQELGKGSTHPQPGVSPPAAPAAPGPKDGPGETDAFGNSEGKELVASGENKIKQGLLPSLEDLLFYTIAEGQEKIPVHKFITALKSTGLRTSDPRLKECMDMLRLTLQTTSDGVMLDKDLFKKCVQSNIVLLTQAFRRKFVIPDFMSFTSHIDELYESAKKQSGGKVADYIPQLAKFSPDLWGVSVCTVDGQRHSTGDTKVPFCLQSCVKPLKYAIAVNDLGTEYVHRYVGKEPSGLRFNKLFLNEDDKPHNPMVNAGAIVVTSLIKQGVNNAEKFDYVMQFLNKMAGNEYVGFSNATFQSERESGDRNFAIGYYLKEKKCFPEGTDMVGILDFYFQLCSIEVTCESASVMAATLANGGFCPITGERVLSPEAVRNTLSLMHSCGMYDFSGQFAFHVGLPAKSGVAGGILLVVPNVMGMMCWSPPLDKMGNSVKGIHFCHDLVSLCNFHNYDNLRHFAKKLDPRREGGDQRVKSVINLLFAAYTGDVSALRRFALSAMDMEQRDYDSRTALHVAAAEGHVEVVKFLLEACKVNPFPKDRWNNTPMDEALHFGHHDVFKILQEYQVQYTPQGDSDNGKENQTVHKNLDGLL

Consider `O=c1cc(O)cc(/C=C/c2ccc(O)c(O)c2)o1`, for which the Potency entry in assay [1], in assay [2], in assay [3], in [4] and in assay [5] was “inactive” throughout.

For `O=c1cc(-c2ccc(O)c(O)c2)oc2cc(O)cc(O)c12`, in assay [6], the Potency is 15.8 µM (active). For the same compound, the Potency entry in assay [7], in assay [2], in assay [3], in assay [4], in [5] and in assay [9] was “inactive” throughout. In [8], this compound registered a parasite growth remaining, % of DMSO control (lower = more inhibition) of 89.2%.

`CCCCCCCCCCCCCC(=O)OCC(O)CO` (stereo not drawn): the Potency result in assay [2], in [3], in [4], in assay [5] and in assay [9] was “inactive” throughout.

Regarding `C[C@@]12C[C@@]3(O)O[C@@H](O1)[C@]1(COC(=O)c4ccccc4)[C@@H]3C[C@@]12O[C@@H]1O[C@H](CO)[C@@H](O)[C@H](O)[C@@H]1O`, the Potency entry in assay [2], in [3], in assay [4], in [5] and in assay [9] was “inactive” in each case.

In the case of `COc1cc([C@@H]2c3cc4c(cc3[C@H](O)C3COC(=O)[C@@H]32)OCO4)cc(OC)c1OC` (stereo partly drawn), the Potency in assay [10] is 12.6 µM (active); in assay [11], 11.2 µM (active); in assay [12], 15.8 µM (active); in [13], 0.0465 µM (active); in assay [14] it was 0.0355 µM (active); in [16], 0.0326 µM (active). Further, the Potency entry in assay [1], in assay [15], in [2], in assay [3], in assay [4] and in assay [5] was “inactive” in each case. Besides, the call in assay [17], in assay [18] and in assay [19] was inactive.

Source of the values: PubChem BioAssay (NCATS).
